Source: the supplement of paper PMC11018630
Where a name gives a salt, the structure may show the parent alone. ± gives the standard deviation of the averaged measurements.

Test system: RDEB dermal fibroblasts EB119
Experiment: day of extracellular matrix detachment from plate (days); higher = delayed detachment (less fibrotic matrix)
Conditions: compound concentration: 10 uM

Compound	day of extracellular matrix detachment from plate
CCN(C)C(=O)Oc1cccc([C@H](C)N(C)C)c1 [Rivastigmine]	30.3 ± 2.9
Cc1ccc(-n2nccn2)c(C(=O)N2CCN(c3nc4cc(Cl)ccc4o3)CC[C@H]2C)c1 [Suvorexant (MK-4305)]	25
N=C(N)NN [Aminoguanidine (hydrochloride)]	26.3 ± 1.1
